Dicer inh – blocks human Dicer maturation of pre-miR-21; Q9UPY3; cat-ELCCA pre-miR-21 Dicer processing, chemiluminescence; stronger effect = higher value; z-score at 25 µM; hit rate 6% among 47,000; in the data active = z-score above about 3, passing the limit was not always enough;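 note: plate controls were vehicle for no effect and no enzyme for full effect; higher signal means more uncleaved substrate so more Dicer inhibition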
Target sequence (Q9UPY3 whole entry, looked up): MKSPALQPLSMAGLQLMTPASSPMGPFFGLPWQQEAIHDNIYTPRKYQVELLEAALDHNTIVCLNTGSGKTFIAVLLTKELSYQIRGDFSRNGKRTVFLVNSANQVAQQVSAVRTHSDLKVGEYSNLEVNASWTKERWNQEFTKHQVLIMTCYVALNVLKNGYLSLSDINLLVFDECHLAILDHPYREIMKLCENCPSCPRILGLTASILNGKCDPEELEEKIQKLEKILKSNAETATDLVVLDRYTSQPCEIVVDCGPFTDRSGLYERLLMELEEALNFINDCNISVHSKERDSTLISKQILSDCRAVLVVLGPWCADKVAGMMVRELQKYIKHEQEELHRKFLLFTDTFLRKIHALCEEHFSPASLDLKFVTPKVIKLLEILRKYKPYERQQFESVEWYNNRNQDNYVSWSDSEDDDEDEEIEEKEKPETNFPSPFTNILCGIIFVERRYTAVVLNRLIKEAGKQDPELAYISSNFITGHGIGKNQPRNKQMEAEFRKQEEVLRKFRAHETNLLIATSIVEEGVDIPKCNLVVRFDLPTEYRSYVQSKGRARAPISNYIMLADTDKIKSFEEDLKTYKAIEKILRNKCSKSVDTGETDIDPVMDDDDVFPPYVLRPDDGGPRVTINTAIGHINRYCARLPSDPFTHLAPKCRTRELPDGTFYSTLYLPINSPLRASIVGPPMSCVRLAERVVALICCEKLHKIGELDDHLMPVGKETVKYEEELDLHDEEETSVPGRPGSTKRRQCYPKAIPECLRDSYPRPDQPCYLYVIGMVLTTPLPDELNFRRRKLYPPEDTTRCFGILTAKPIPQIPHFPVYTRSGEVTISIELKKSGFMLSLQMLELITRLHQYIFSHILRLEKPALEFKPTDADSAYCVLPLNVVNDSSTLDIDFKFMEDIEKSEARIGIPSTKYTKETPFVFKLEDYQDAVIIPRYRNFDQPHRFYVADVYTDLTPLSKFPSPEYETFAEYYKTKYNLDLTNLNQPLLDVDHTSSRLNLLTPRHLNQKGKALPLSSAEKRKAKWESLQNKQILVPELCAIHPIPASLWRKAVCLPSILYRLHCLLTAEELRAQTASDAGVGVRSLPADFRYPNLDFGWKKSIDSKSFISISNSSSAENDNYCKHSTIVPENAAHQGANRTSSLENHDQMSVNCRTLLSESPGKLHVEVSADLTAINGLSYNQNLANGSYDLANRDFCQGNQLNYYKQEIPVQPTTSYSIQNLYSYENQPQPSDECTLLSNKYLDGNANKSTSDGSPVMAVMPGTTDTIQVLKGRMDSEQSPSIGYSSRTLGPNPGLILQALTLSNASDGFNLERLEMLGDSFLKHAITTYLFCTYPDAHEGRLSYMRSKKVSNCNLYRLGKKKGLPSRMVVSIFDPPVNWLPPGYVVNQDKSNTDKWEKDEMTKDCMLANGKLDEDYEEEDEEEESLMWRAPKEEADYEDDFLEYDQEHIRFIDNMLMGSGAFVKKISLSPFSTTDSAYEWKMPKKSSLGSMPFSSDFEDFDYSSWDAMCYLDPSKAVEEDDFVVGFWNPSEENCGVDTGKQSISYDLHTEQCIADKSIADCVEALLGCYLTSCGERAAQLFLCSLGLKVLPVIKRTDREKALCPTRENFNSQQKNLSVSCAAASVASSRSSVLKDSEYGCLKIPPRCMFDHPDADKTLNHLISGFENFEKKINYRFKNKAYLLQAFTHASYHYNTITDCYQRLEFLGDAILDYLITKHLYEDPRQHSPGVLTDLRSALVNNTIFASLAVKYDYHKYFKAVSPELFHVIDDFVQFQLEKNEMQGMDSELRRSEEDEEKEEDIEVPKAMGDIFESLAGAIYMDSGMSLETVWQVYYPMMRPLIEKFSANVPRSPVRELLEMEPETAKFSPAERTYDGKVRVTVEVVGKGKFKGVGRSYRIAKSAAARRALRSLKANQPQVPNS
Starred values were filed as active, the others as inactive; ! = repeats disagree. The sample as a whole holds a higher share of hits than the screen did.

SMILES	Dicer inh
CCCOC(=O)C1=C(C)NC2=C(C(=O)CC(c3ccc(Cl)cc3)C2)C1c1ccc(O)cc1 (configuration not stated)	4.7*
O=C(N1CCCC1)C1(c2ccccc2)CCOCC1	3*
CCOC(=O)C1=NNC2C(=O)N(c3cccc(OC)c3)C(=O)C12 (configuration not stated)	-1.4
O=C(NCCO)c1cc2ccccc2c(=O)s1	3.8*
CC1(C(=O)O)Cc2ccccc2C(=O)O1 (configuration not stated)	3.9*
CCOC(=O)CSc1nnc(-c2ccncc2)n1C	-0.07
Cc1ccccc1OCc1nnc2c3cnn(-c4ccccc4)c3ncn12	1.9
Fc1cccc(-c2nn3c(-c4ccccc4)nnc3s2)c1	0.15
CCOC(=O)c1sc(-c2cccc(Cl)c2)nc1O	5.8
CC(C)S(=O)(=O)c1cscc1N/C=C(/C#N)C(=O)c1ccccc1	-2.1
COc1ccc(C2Oc3c(OC)cccc3C3CC(c4cc(OC)ccc4O)=NN32)cc1 (configuration not stated)	0.44
Nc1ccc(-c2nc3cc4ccccc4cc3[nH]2)cc1	4*
CC(C)(C)c1ccc(S(=O)(=O)N(C(=O)c2ccncc2)c2ccc3oc(=O)sc3c2)cc1	6.7*
COCc1cc(C)nc2sc(C(=O)OC)c(N)c12	1
CNC(=S)NNC(=O)c1ccc(Cl)cc1Cl	-1.6
CC1CCc2c(sc3nnn(CC(N)=O)c(=O)c23)C1 (configuration not stated)	6.4*
COc1c(Br)csc1C(=O)NN	0.78
O=C(c1ccc(Cl)cc1)c1cc2c(cc1Br)OCCO2	1.2
CC(C)OC(=O)c1cccc(C(=O)Oc2ccc(Br)cc2)n1	4.4*
COc1ccc(S(=O)(=O)N2CCN(S(=O)(=O)c3ccc4ccccc4c3)CC2)cc1	1.1
O=C1CCC(=O)N1CNc1ccccc1C(F)(F)F	-0.13
Cc1ccc(C(=O)CN2/C(=C(/O)c3ccccc3)C(=O)c3ccccc3S2(=O)=O)c(C)c1	-0.63
S=C(NCCc1ccccc1)N/N=C/c1ccccc1Cl	1.6
O=C1OC(c2ccccc2)=N/C1=C\c1cc(Br)cs1	-0.16
CSc1nc2c(Cl)cccc2c2c1c(=O)[nH]n2C	3.6*
SMILES	Dicer inh
CC1(O)CC(c2ccccc2)SC(c2ccccc2)C1 (configuration not stated)	0.18
COc1ccc(-c2c(-c3ccccc3)oc3cc(O)ccc3c2=O)cc1	0.83
NC(N)=NC(N)=Nc1cccc(C(F)(F)F)c1	0.91
CCc1ccc2[nH]c3nc4ccccc4nc3c2c1	-1.3
Oc1ccccc1C1=Nc2ccccc2N=C(C(F)(F)F)C1	2.6
CCOC(=O)/C(C#N)=C(\Nc1ccc(C(=O)OCC)cc1)SC	-0.06
Cc1ccc(CNCCN2CCOCC2)s1	-1.3
COc1ccccc1Nc1nc(Nc2ccccc2OC)nc(N2CCOCC2)n1	0.22
Cc1ccc(C)n1-c1ccc(N)cc1	-4
COc1cc(-c2nnc(SCC(=O)NC(=O)NCc3ccccc3)n2C)cc(OC)c1OC	0.66
c1ccc(Nc2ncnc3cc(-c4ccccc4)sc23)cc1	-0.8
NC(N)=N/N=C\c1cccc2ccccc12	-0.87
CC1=C(C#N)C(c2cccc(O)c2)C2=C(CC(C)(C)CC2=O)N1 (configuration not stated)	-0.76
Clc1ccc(C2=Nn3c(CSc4ccccc4)nnc3SC2)cc1	-0.33
Cc1ccc(-c2nc3ccccc3n3cc4c(=O)n(C)c(=O)n(C)c4c23)cc1	-2.7
C=CCn1c(SCc2ccccc2Cl)nc2c1c(=O)[nH]c(=O)n2C	2.2
COc1ccc2c(c1)Cc1sc(NC(=O)c3ccc(Br)cc3)nc1-2	-7.5
COc1ccc(O)c(C2=Nc3ccccc3N=C(C(F)(F)F)C2)c1	3.2*
COc1cc(C2Nc3ccccc3NC3=C2C(=O)CC(c2ccc4c(c2)OCO4)C3)ccc1OC(C)=O (configuration not stated)	1.4
CNC(=S)N/N=C1\CCOc2ccc3ccccc3c21	-0.32
CC(C)S(=O)(=O)c1csc(NC(=O)N=S(C)(=O)c2ccc(Cl)cc2)c1Cl (configuration not stated)	-0.93
O=C(Oc1cccc2cccnc12)c1ccco1	-2.4
C#CC1(NC(=O)Nc2ccccc2)CCCCC1	-0.38
C[C@H](NS(=O)(=O)c1ccc(F)cc1)C(=O)O	5.3*
CCOC(=O)c1sc(N2C(=O)C(O)=C(C(=O)c3ccco3)C2c2ccc(C)cc2)nc1C (configuration not stated)	2.7
SMILES	Dicer inh
Cc1ccc(C)n1CCN1CCN(C(=O)CSc2nc3ccccc3nc2N2CCOCC2)CC1	3*
O=C(O)CSc1cccc2cccc(Cl)c12	-1.6
C(=N\c1nc2c(s1)CCc1ccccc1-2)/c1ccc2c(c1)OCO2	1.2
Cn1c(=O)c2c(nc(-n3ccnc3)n2Cc2ccc(F)cc2)n(C)c1=O	1.4
Cn1c(-c2ccc(F)cc2)cnc1NCc1cccc(Br)c1	2.8
COc1ccc(OC)c(C2Nc3ccc4ccccc4c3C3=C2C(=O)CC(C)(C)C3)c1 (configuration not stated)	1.9
C=CCn1c(NCc2ccccc2OC)nc2ccccc21	-0.63
Cc1ccc(C)n1-c1sccc1C(=O)O	2.6
CCCCOc1c(Nc2cccc(OC)c2)c(=O)c1=O	8.7
COc1cccc(N2CC(=O)N(NC(=O)NC3CCCCC3)CC2=O)c1	2.8
CC(C)Cn1c(=O)oc2ccccc21	-0.3
CCOC(=O)C1=NN(c2ccc(OC)cc2)C2C(=O)N(c3ccccc3)C(=O)C12 (configuration not stated)	4.7*
C=C1SC(Nc2cc(Cl)c(Cl)cc2Cl)=NC1(C)C	-0.88
Cc1occc1-c1nnc2n1N=C(c1ccc(Br)cc1)CS2	-0.87
N#CC(=Nc1ccc(F)cc1)C1=C(O)c2ccccc2C1=O	0.82
O=C(Cn1nc(C(F)(F)F)c2c1CCCC2)Nc1ccc(Br)cc1	0.87
CCOC(=O)C1=C(C)NC2=C(C(=O)c3ccccc32)C1c1cccc(OC)c1 (configuration not stated)	-1.6
CCOC(=O)c1ccc(N2CC3CCCCN3C2c2ccccc2)cc1 (configuration not stated)	-1.4
N#Cc1ccc(CSc2ccccc2NC2OC(=O)c3ccccc32)cc1 (configuration not stated)	3.2
O=C(Nc1ccccc1SCC(O)CSc1cccs1)c1ccc(Cl)cc1 (configuration not stated)	0.7
CCOc1ccc2c(c1)C(C)CC(C)(C)N2C(=O)NC1CCCCC1 (configuration not stated)	1.6
CN1CCN(C(c2cccs2)c2ccc3cccnc3c2O)CC1 (configuration not stated)	0.94
CC(C)c1ccc(OCCCCN2CCCC2)cc1	-1.1
Cc1ccccc1-c1nc(C2CCCCC2)no1	1.7
c1ccc2[nH]c(-c3ccc(-c4nc5ccccc5o4)cc3)nc2c1	0.34
SMILES	Dicer inh
CCOC(=O)NC(=S)Nc1ccc(F)cc1	6.7*
CCOC(=O)N1CCC(N2CCN(S(C)(=O)=O)CC2)CC1	5*
CCOC(=O)c1cnc2ccc(Cl)cc2c1Nc1ccc(N(C)C)cc1	3.8*
Cc1ccc2c(c1)C(=O)C(=O)N2CCOc1ccc(Br)cc1	0.93
CSc1sc(Br)c2c1C(=O)CC(C)(C)C2	-0.04
CCCCCCc1c(O)c2cccc3c4ccccc4n(c1=O)c23	-0.55
COc1ccc(OCc2nc3c4c5c(sc4ncn3n2)CCCCC5)cc1	4.2*
Nc1cc(=O)[nH]c(SCc2ccc(Cl)cc2Cl)n1	-0.88
CCn1c(NCc2ccccn2)nc2ccccc21	0.67
CCOC(=O)C(NCCc1ccc(OC)cc1)(NC(=O)c1ccccc1Cl)C(F)(F)F (configuration not stated)	0.25

Bioassay records (PubChem)
